# Test results from PubChem BioAssay AID1159580 (chemical genetic matrix, 2015).
# The campaign covered roughly 5,500 compounds. About 2,000 (36%) were called active. About 18% were inconclusive and are not listed. The list shows a part of the results. Unmarked numbers belong to inactive results. Rule as the data show it: active = normalized growth mostly below about 0.91 (no sharp cut-off); inconclusive = no clear call, values can overlap the other calls; inactive = mostly above about 0.92.
# Assay: chemical genetic growth profiling, strain panel (AID 1159580);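 also: tested at 20 µM; growth read once vehicle control cultures reached saturation at 30 °C; 1 = growth at the plate median or of vehicle wells; lower values mean less growth of the strain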
# Conditions: growth OD
structure (smiles),measurement,setting,value
CC(=O)O[C@H]1C(=O)[C@@]2(C)C([C@H](OC(=O)c3ccccc3)[C@]3(O)C[C@H](OC(=O)[C@H](O)[C@@H](NC(=O)c4ccccc4)c4ccccc4)C(C)=C1C3(C)C)[C@]1(OC(C)=O)CO[C@@H]1C[C@@H]2O (stereo partly specified),normalized growth,"S. cerevisiae deletion strains, locus YJR066W, strain TOR1, hits give low values",0.943
same,normalized growth,"S. cerevisiae deletion strains, locus YJR075W, strain HOC1, hits give low values",1.04
same,normalized growth,"S. cerevisiae deletion strains, locus YKL009W, strain mrt4, hits give low values",0.636 (active)
same,normalized growth,"S. cerevisiae deletion strains, locus YKL068W, hits give low values",0.781 (active)
same,normalized growth,"S. cerevisiae deletion strains, locus YKL085W, strain MDH1 (second series), hits give low values",0.884 (active)
same,normalized growth,"S. cerevisiae deletion strains, locus YKL085W, strain MDH1, hits give low values",0.884 (active)
same,normalized growth,"S. cerevisiae deletion strains, locus YKL160W, strain elf1, hits give low values",1.01
same,normalized growth,"S. cerevisiae deletion strains, locus YKL190W, strain CNB1, hits give low values",1.02
same,normalized growth,"S. cerevisiae deletion strains, locus YKR026C, strain gcn3, hits give low values",0.999
same,normalized growth,"S. cerevisiae deletion strains, locus YKR091W, strain srl3, hits give low values",1
same,normalized growth,"S. cerevisiae deletion strains, locus YLL001W, strain dnm1, hits give low values",1.05
same,normalized growth,"S. cerevisiae deletion strains, locus YLL026W, hits give low values",0.993
same,normalized growth,"S. cerevisiae deletion strains, locus YLL041C, strain sdh2, hits give low values",0.979
same,normalized growth,"S. cerevisiae deletion strains, locus YLR027C, strain aat2, hits give low values",0.97
same,normalized growth,"S. cerevisiae deletion strains, locus YLR039C, strain RIC1, hits give low values",1.06
same,normalized growth,"S. cerevisiae deletion strains, locus YLR058C, strain SHM2, hits give low values",1.03
same,normalized growth,"S. cerevisiae deletion strains, locus YLR102C, strain apc9, hits give low values",1.03
same,normalized growth,"S. cerevisiae deletion strains, locus YLR113W, strain HOG1, hits give low values",0.945
same,normalized growth,"S. cerevisiae deletion strains, locus YLR221C, strain rsa3, hits give low values",1.03
same,normalized growth,"S. cerevisiae deletion strains, locus YLR258W, strain gsy2, hits give low values",0.997
same,normalized growth,"S. cerevisiae deletion strains, locus YLR262C, strain YPT6 (second series), hits give low values",1.02
same,normalized growth,"S. cerevisiae deletion strains, locus YLR262C, strain YPT6, hits give low values",1.15
same,normalized growth,"S. cerevisiae deletion strains, locus YLR268W, strain sec22, hits give low values",1.06
same,normalized growth,"S. cerevisiae deletion strains, locus YLR320W, strain mms22, hits give low values",1.01
same,normalized growth,"S. cerevisiae deletion strains, locus YLR330W, strain CHS5, hits give low values",1.03
same,normalized growth,"S. cerevisiae deletion strains, locus YLR342W, strain FKS1 (second series), hits give low values",1.06
same,normalized growth,"S. cerevisiae deletion strains, locus YLR342W, strain FKS1, hits give low values",1
same,normalized growth,"S. cerevisiae deletion strains, locus YLR357W, strain rsc2, hits give low values",1
same,normalized growth,"S. cerevisiae deletion strains, locus YLR370C, strain arc18, hits give low values",1.02
same,normalized growth,"S. cerevisiae deletion strains, locus YLR371W, strain rom2, hits give low values",1.03
same,normalized growth,"S. cerevisiae deletion strains, locus YLR384C, strain iki3, hits give low values",0.982
same,normalized growth,"S. cerevisiae deletion strains, locus YLR418C, strain cdc73, hits give low values",1.25 [resistant] (active)
same,normalized growth,"S. cerevisiae deletion strains, locus YML016C, strain PPZ1, hits give low values",1.03
same,normalized growth,"S. cerevisiae deletion strains, locus YML032C, strain rad52, hits give low values",1.05
same,normalized growth,"S. cerevisiae deletion strains, locus YML120C, strain ndi1, hits give low values",1.02
same,normalized growth,"S. cerevisiae deletion strains, locus YML124C, strain tub3, hits give low values",1.11 [resistant] (active)
same,normalized growth,"S. cerevisiae deletion strains, locus YMR058W, strain fet3, hits give low values",0.968
same,normalized growth,"S. cerevisiae deletion strains, locus YMR078C, strain ctf18, hits give low values",1.1 [resistant] (active)
same,normalized growth,"S. cerevisiae deletion strains, locus YMR125W, strain sto1, hits give low values",1.01
same,normalized growth,"S. cerevisiae deletion strains, locus YMR129W, hits give low values",0.987
same,normalized growth,"S. cerevisiae deletion strains, locus YMR205C, strain PFK2, hits give low values",1.02
same,normalized growth,"S. cerevisiae deletion strains, locus YMR223W, strain ubp8, hits give low values",1.12 [resistant] (active)
same,normalized growth,"S. cerevisiae deletion strains, locus YMR231W, strain pep5, hits give low values",0.983
same,normalized growth,"S. cerevisiae deletion strains, locus YMR263W, strain SAP30, hits give low values",1.06
same,normalized growth,"S. cerevisiae deletion strains, locus YMR307W, strain GAS1, hits give low values",1.09
same,normalized growth,"S. cerevisiae deletion strains, locus YNL067W, strain RPL9B, hits give low values",1.02
same,normalized growth,"S. cerevisiae deletion strains, locus YNL071W, strain lat1, hits give low values",0.972
same,normalized growth,"S. cerevisiae deletion strains, locus YNL128W, strain TEP1, hits give low values",1.05
same,normalized growth,"S. cerevisiae deletion strains, locus YNL153C, strain GIM3, hits give low values",1.03
same,normalized growth,"S. cerevisiae deletion strains, locus YNL183C, strain NPR1, hits give low values",0.952
same,normalized growth,"S. cerevisiae deletion strains, locus YNL209W, strain ssb2, hits give low values",1.01
same,normalized growth,"S. cerevisiae deletion strains, locus YNL233W, strain BNI4, hits give low values",1.02
same,normalized growth,"S. cerevisiae deletion strains, locus YNL248C, strain rpa49, hits give low values",0.783 (active)
same,normalized growth,"S. cerevisiae deletion strains, locus YNL250W, strain rad50, hits give low values",0.921
same,normalized growth,"S. cerevisiae deletion strains, locus YNL271C, strain bni1, hits give low values",1
same,normalized growth,"S. cerevisiae deletion strains, locus YNL298W, strain CLA4, hits give low values",0.941
same,normalized growth,"S. cerevisiae deletion strains, locus YNL307C, strain MCK1, hits give low values",1.03
same,normalized growth,"S. cerevisiae deletion strains, locus YNL322C, strain KRE1 (second series), hits give low values",0.986
same,normalized growth,"S. cerevisiae deletion strains, locus YNL322C, strain KRE1, hits give low values",1.03
same,normalized growth,"S. cerevisiae deletion strains, locus YNR049C, strain mso1, hits give low values",1
same,normalized growth,"S. cerevisiae deletion strains, locus YNR052C, strain pop2, hits give low values",1.09 [resistant] (active)
same,normalized growth,"S. cerevisiae deletion strains, locus YOL006C, strain TOP1, hits give low values",1.01
same,normalized growth,"S. cerevisiae deletion strains, locus YOL012C, strain htz1",2.06
same,normalized growth,"S. cerevisiae deletion strains, locus YOL147C, strain pex11, hits give low values",1.05
same,normalized growth,"S. cerevisiae deletion strains, locus YOR001W, strain rrp6, hits give low values",0.902
same,normalized growth,"S. cerevisiae deletion strains, locus YOR061W, strain CKA2, hits give low values",1.03
same,normalized growth,"S. cerevisiae deletion strains, locus YOR069W, strain VPS5, hits give low values",1.02
same,normalized growth,"S. cerevisiae deletion strains, locus YOR070C, strain gyp1, hits give low values",0.995
same,normalized growth,"S. cerevisiae deletion strains, locus YOR080W, strain dia2, hits give low values",1.01
same,normalized growth,"S. cerevisiae deletion strains, locus YOR083W, strain WHI5, hits give low values",1.01
same,normalized growth,"S. cerevisiae deletion strains, locus YOR106W, strain vam3, hits give low values",0.987
same,normalized growth,"S. cerevisiae deletion strains, locus YOR136W, strain idh2, hits give low values",1.1 [resistant] (active)
same,normalized growth,"S. cerevisiae deletion strains, locus YOR144C, strain elg1, hits give low values",1.1 [resistant] (active)
same,normalized growth,"S. cerevisiae deletion strains, locus YOR231W, strain MKK1, hits give low values",0.964
same,normalized growth,"S. cerevisiae deletion strains, locus YOR265W, strain rbl2, hits give low values",0.999
same,normalized growth,"S. cerevisiae deletion strains, locus YOR270C, strain vph1, hits give low values",0.866
same,normalized growth,"S. cerevisiae deletion strains, locus YOR290C, strain snf2, hits give low values",1.02
same,normalized growth,"S. cerevisiae deletion strains, locus YOR316C, strain cot1, hits give low values",1.06
same,normalized growth,"S. cerevisiae deletion strains, locus YPL051W, strain arl3, hits give low values",0.987
same,normalized growth,"S. cerevisiae deletion strains, locus YPL055C, strain LGE1, hits give low values",1.1
same,normalized growth,"S. cerevisiae deletion strains, locus YPL078C, strain atp4, hits give low values",0.956
same,normalized growth,"S. cerevisiae deletion strains, locus YPL106C, strain sse1, hits give low values",1.04
same,normalized growth,"S. cerevisiae deletion strains, locus YPL240C, strain hsp82, hits give low values",0.994
same,normalized growth,"S. cerevisiae deletion strains, locus YPL241C, strain CIN2, hits give low values",1.04
same,normalized growth,"S. cerevisiae deletion strains, locus YPL256C, strain CLN2, hits give low values",1.1
same,normalized growth,"S. cerevisiae deletion strains, locus YPR119W, strain clb2, hits give low values",1.03
same,normalized growth,"S. cerevisiae deletion strains, locus YPR141C, strain kar3, hits give low values",0.94
same,normalized growth,"S. cerevisiae deletion strains, locus YPR163C, strain tif3, hits give low values",1.05
same,normalized growth,"S. cerevisiae deletion strains, locus YPR167C, strain met16, hits give low values",1.08 [resistant] (active)
same,normalized growth,"S. cerevisiae deletion strains, strain wtn01, hits give low values",1.09
same,normalized growth,"S. cerevisiae strains, strain wild type, hits give low values",0.995
